# Source: PubChem BioAssay AID1159580 (chemical genetic matrix, 2015)
# Hit rate of the full screen: of about 5,500 compounds, about 2,000 (36%) were called active. Another 18% or so got no clear call; they are omitted. The list shows a part of the results. Values without a mark were called inactive. Cut-off read from the data, not from the text of the source: active = normalized growth mostly below about 0.91 (no sharp cut-off); inconclusive = no clear call, values can overlap the other calls; inactive = mostly above about 0.92.
# Assay: chemical genetic growth profiling, strain panel (AID 1159580);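 note: tested at 20 µM; growth read once vehicle control cultures reached saturation at 30 °C; 1 = growth at the plate median or of vehicle wells; lower values mean less growth of the strain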
# Conditions: growth OD
structure (smiles),measurement,setting,value
C[C@H](CCC(=O)O)[C@H]1CCC2C3C(CC[C@@]21C)[C@@]1(C)CC[C@@H](O)C[C@H]1C[C@@H]3O (stereo partly specified),normalized growth,"S. cerevisiae deletion strains, locus YKL009W, strain mrt4, stronger effect = lower value",0.807 (active)
same,normalized growth,"S. cerevisiae deletion strains, locus YKL068W, stronger effect = lower value",0.989
same,normalized growth,"S. cerevisiae deletion strains, locus YKL085W, strain MDH1 (second series), stronger effect = lower value",0.953
same,normalized growth,"S. cerevisiae deletion strains, locus YKL085W, strain MDH1, stronger effect = lower value",0.953
same,normalized growth,"S. cerevisiae deletion strains, locus YKL160W, strain elf1, stronger effect = lower value",0.977
same,normalized growth,"S. cerevisiae deletion strains, locus YKL190W, strain CNB1, stronger effect = lower value",0.99
same,normalized growth,"S. cerevisiae deletion strains, locus YKR001C, strain vps1, stronger effect = lower value",0.963
same,normalized growth,"S. cerevisiae deletion strains, locus YKR026C, strain gcn3, stronger effect = lower value",0.997
same,normalized growth,"S. cerevisiae deletion strains, locus YKR091W, strain srl3, stronger effect = lower value",0.99
same,normalized growth,"S. cerevisiae deletion strains, locus YLL001W, strain dnm1, stronger effect = lower value",0.953
same,normalized growth,"S. cerevisiae deletion strains, locus YLL026W, stronger effect = lower value",0.987
same,normalized growth,"S. cerevisiae deletion strains, locus YLL041C, strain sdh2, stronger effect = lower value",1
same,normalized growth,"S. cerevisiae deletion strains, locus YLR027C, strain aat2, stronger effect = lower value",0.983
same,normalized growth,"S. cerevisiae deletion strains, locus YLR039C, strain RIC1, stronger effect = lower value",0.828
same,normalized growth,"S. cerevisiae deletion strains, locus YLR058C, strain SHM2, stronger effect = lower value",0.984
same,normalized growth,"S. cerevisiae deletion strains, locus YLR102C, strain apc9, stronger effect = lower value",0.972
same,normalized growth,"S. cerevisiae deletion strains, locus YLR113W, strain HOG1, stronger effect = lower value",0.937
same,normalized growth,"S. cerevisiae deletion strains, locus YLR221C, strain rsa3, stronger effect = lower value",1.05
same,normalized growth,"S. cerevisiae deletion strains, locus YLR258W, strain gsy2, stronger effect = lower value",1.02
same,normalized growth,"S. cerevisiae deletion strains, locus YLR262C, strain YPT6 (second series), stronger effect = lower value",0.795 (active)
same,normalized growth,"S. cerevisiae deletion strains, locus YLR262C, strain YPT6, stronger effect = lower value",0.776
same,normalized growth,"S. cerevisiae deletion strains, locus YLR268W, strain sec22, stronger effect = lower value",0.929
same,normalized growth,"S. cerevisiae deletion strains, locus YLR320W, strain mms22, stronger effect = lower value",1.03
same,normalized growth,"S. cerevisiae deletion strains, locus YLR330W, strain CHS5, stronger effect = lower value",0.996
same,normalized growth,"S. cerevisiae deletion strains, locus YLR342W, strain FKS1 (second series), stronger effect = lower value",0.965
same,normalized growth,"S. cerevisiae deletion strains, locus YLR342W, strain FKS1, stronger effect = lower value",0.946
same,normalized growth,"S. cerevisiae deletion strains, locus YLR357W, strain rsc2, stronger effect = lower value",1.06
same,normalized growth,"S. cerevisiae deletion strains, locus YLR370C, strain arc18, stronger effect = lower value",0.964
same,normalized growth,"S. cerevisiae deletion strains, locus YLR371W, strain rom2, stronger effect = lower value",0.987
same,normalized growth,"S. cerevisiae deletion strains, locus YLR384C, strain iki3, stronger effect = lower value",0.967
same,normalized growth,"S. cerevisiae deletion strains, locus YLR418C, strain cdc73, stronger effect = lower value",0.965
same,normalized growth,"S. cerevisiae deletion strains, locus YML016C, strain PPZ1, stronger effect = lower value",0.978
same,normalized growth,"S. cerevisiae deletion strains, locus YML032C, strain rad52, stronger effect = lower value",0.95
same,normalized growth,"S. cerevisiae deletion strains, locus YML120C, strain ndi1, stronger effect = lower value",0.962
same,normalized growth,"S. cerevisiae deletion strains, locus YML124C, strain tub3, stronger effect = lower value",0.986
same,normalized growth,"S. cerevisiae deletion strains, locus YMR058W, strain fet3, stronger effect = lower value",0.997
same,normalized growth,"S. cerevisiae deletion strains, locus YMR078C, strain ctf18, stronger effect = lower value",0.972
same,normalized growth,"S. cerevisiae deletion strains, locus YMR125W, strain sto1, stronger effect = lower value",1.03
same,normalized growth,"S. cerevisiae deletion strains, locus YMR129W, stronger effect = lower value",0.988
same,normalized growth,"S. cerevisiae deletion strains, locus YMR205C, strain PFK2, stronger effect = lower value",0.985
same,normalized growth,"S. cerevisiae deletion strains, locus YMR223W, strain ubp8, stronger effect = lower value",1
same,normalized growth,"S. cerevisiae deletion strains, locus YMR231W, strain pep5, stronger effect = lower value",0.959
same,normalized growth,"S. cerevisiae deletion strains, locus YMR263W, strain SAP30, stronger effect = lower value",1
same,normalized growth,"S. cerevisiae deletion strains, locus YMR307W, strain GAS1, stronger effect = lower value",0.88
same,normalized growth,"S. cerevisiae deletion strains, locus YNL067W, strain RPL9B, stronger effect = lower value",0.972
same,normalized growth,"S. cerevisiae deletion strains, locus YNL071W, strain lat1, stronger effect = lower value",1.01
same,normalized growth,"S. cerevisiae deletion strains, locus YNL128W, strain TEP1, stronger effect = lower value",0.99
same,normalized growth,"S. cerevisiae deletion strains, locus YNL153C, strain GIM3, stronger effect = lower value",1
same,normalized growth,"S. cerevisiae deletion strains, locus YNL183C, strain NPR1, stronger effect = lower value",0.921
same,normalized growth,"S. cerevisiae deletion strains, locus YNL209W, strain ssb2, stronger effect = lower value",1.01
same,normalized growth,"S. cerevisiae deletion strains, locus YNL233W, strain BNI4, stronger effect = lower value",1.02
same,normalized growth,"S. cerevisiae deletion strains, locus YNL248C, strain rpa49, stronger effect = lower value",1.02
same,normalized growth,"S. cerevisiae deletion strains, locus YNL250W, strain rad50, stronger effect = lower value",0.978
same,normalized growth,"S. cerevisiae deletion strains, locus YNL271C, strain bni1, stronger effect = lower value",0.956
same,normalized growth,"S. cerevisiae deletion strains, locus YNL298W, strain CLA4, stronger effect = lower value",0.937
same,normalized growth,"S. cerevisiae deletion strains, locus YNL307C, strain MCK1, stronger effect = lower value",0.979
same,normalized growth,"S. cerevisiae deletion strains, locus YNL322C, strain KRE1 (second series), stronger effect = lower value",0.981
same,normalized growth,"S. cerevisiae deletion strains, locus YNL322C, strain KRE1, stronger effect = lower value",0.993
same,normalized growth,"S. cerevisiae deletion strains, locus YNR049C, strain mso1, stronger effect = lower value",0.993
same,normalized growth,"S. cerevisiae deletion strains, locus YNR052C, strain pop2, stronger effect = lower value",0.971
same,normalized growth,"S. cerevisiae deletion strains, locus YOL006C, strain TOP1, stronger effect = lower value",0.931
same,normalized growth,"S. cerevisiae deletion strains, locus YOL012C, strain htz1",0.86
same,normalized growth,"S. cerevisiae deletion strains, locus YOL147C, strain pex11, stronger effect = lower value",0.983
same,normalized growth,"S. cerevisiae deletion strains, locus YOR001W, strain rrp6, stronger effect = lower value",0.947
same,normalized growth,"S. cerevisiae deletion strains, locus YOR061W, strain CKA2, stronger effect = lower value",0.977
same,normalized growth,"S. cerevisiae deletion strains, locus YOR069W, strain VPS5, stronger effect = lower value",0.989
same,normalized growth,"S. cerevisiae deletion strains, locus YOR070C, strain gyp1, stronger effect = lower value",1
same,normalized growth,"S. cerevisiae deletion strains, locus YOR080W, strain dia2, stronger effect = lower value",0.972
same,normalized growth,"S. cerevisiae deletion strains, locus YOR083W, strain WHI5, stronger effect = lower value",0.969
same,normalized growth,"S. cerevisiae deletion strains, locus YOR106W, strain vam3, stronger effect = lower value",0.951
same,normalized growth,"S. cerevisiae deletion strains, locus YOR136W, strain idh2, stronger effect = lower value",1
same,normalized growth,"S. cerevisiae deletion strains, locus YOR144C, strain elg1, stronger effect = lower value",0.984
same,normalized growth,"S. cerevisiae deletion strains, locus YOR184W, strain ser1, stronger effect = lower value",0.921
same,normalized growth,"S. cerevisiae deletion strains, locus YOR231W, strain MKK1, stronger effect = lower value",0.952
same,normalized growth,"S. cerevisiae deletion strains, locus YOR265W, strain rbl2, stronger effect = lower value",0.99
same,normalized growth,"S. cerevisiae deletion strains, locus YOR270C, strain vph1, stronger effect = lower value",0.945
same,normalized growth,"S. cerevisiae deletion strains, locus YOR290C, strain snf2, stronger effect = lower value",1.03
same,normalized growth,"S. cerevisiae deletion strains, locus YOR316C, strain cot1, stronger effect = lower value",0.982
same,normalized growth,"S. cerevisiae deletion strains, locus YPL051W, strain arl3, stronger effect = lower value",1
same,normalized growth,"S. cerevisiae deletion strains, locus YPL055C, strain LGE1, stronger effect = lower value",1.01
same,normalized growth,"S. cerevisiae deletion strains, locus YPL078C, strain atp4, stronger effect = lower value",0.931
same,normalized growth,"S. cerevisiae deletion strains, locus YPL106C, strain sse1, stronger effect = lower value",0.993
same,normalized growth,"S. cerevisiae deletion strains, locus YPL240C, strain hsp82, stronger effect = lower value",1.01
same,normalized growth,"S. cerevisiae deletion strains, locus YPL241C, strain CIN2, stronger effect = lower value",0.993
same,normalized growth,"S. cerevisiae deletion strains, locus YPL256C, strain CLN2, stronger effect = lower value",0.936
same,normalized growth,"S. cerevisiae deletion strains, locus YPR119W, strain clb2, stronger effect = lower value",0.977
same,normalized growth,"S. cerevisiae deletion strains, locus YPR141C, strain kar3, stronger effect = lower value",0.97
same,normalized growth,"S. cerevisiae deletion strains, locus YPR163C, strain tif3, stronger effect = lower value",0.981
same,normalized growth,"S. cerevisiae deletion strains, locus YPR167C, strain met16, stronger effect = lower value",0.987
same,normalized growth,"S. cerevisiae deletion strains, strain wtn01, stronger effect = lower value",0.971
same,normalized growth,"S. cerevisiae strains, strain wild type, stronger effect = lower value",0.994
